# Measured values from PubChem BioAssay (NCATS).
# For part of these data: Entries with a potency or affinity are not part of this list. Calls of active or inactive are those of the source.
# Legend:
# [1] = Ebola virus entry assay, blue channel fluorescence
# [2] = Ebola virus entry assay, green fluorescence channel
# [3] = Ebola virus entry assay, ratio channel readout
# [4] = qHTS profiling of the MIPE4 collection as inhibitors of Plasmodium falciparum (3D7) proliferation (AID 743344; call rule not given here;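 also: scaled between DMSO vehicle wells and 0.29 µM artemisinin as full inhibition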); conditions: P. falciparum 3D7 in erythrocytes, SYBR Green DNA fluorescence, 72 h; at 28.5 µM (top of the series) unless noted
# Method in brief: (§1)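 Parasite DNA was quantified by SYBR Green I fluorescence (ex 485, em 535 nm) after overnight lysis in saponin/Triton buffer at room temperature. Cultures at 0.3% parasitemia and 2.5% hematocrit were first exposed to compound for 72 h at 37 C; signals were normalised to artemisinin (0.29 uM) and vehicle wells.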
# [5] = qHTS profiling of the MIPE4 collection as inhibitors of Plasmodium falciparum (DD2) proliferation (AID 743345; call rule not given here); conditions: P. falciparum Dd2 in erythrocytes, SYBR Green DNA, 72 h; at 28.5 µM (top of the series) unless noted
# Method in brief: as §1
# [6] = qHTS profiling of the MIPE4 collection as inhibitors of Plasmodium falciparum (DD2) proliferation (Rep 2) (AID 743346; call rule not given here); conditions: P. falciparum Dd2 in erythrocytes, SYBR Green DNA, 72 h; at 28.5 µM (top of the series) unless noted
# Method in brief: as §1
# [7] = qHTS profiling of the MIPE4 collection as inhibitors of Plasmodium falciparum (HB3) proliferation (AID 743347; call rule not given here;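 also: plate controls were DMSO vehicle wells for no effect and artemisinin wells for full effect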); conditions: P. falciparum HB3 in erythrocytes, SYBR Green DNA, 72 h; at 28.5 µM (top of the series) unless noted
# Method in brief: as §1
# [8] = Ebola virus entry assay, green fluorescence channel; remark: listed apart in the source
# [9] = Ebola virus entry assay, green channel fluorescence
# [10] = Ebola virus entry assay, blue channel fluorescence; remark: listed apart in the source
# [11] = Ebola virus entry assay, ratio channel
# [12] = Ebola virus entry assay, blue channel fluorescence; remark: listed apart in the source
# For efficacy in this document: 0% is about no effect.
smiles,measurement,setting,value
C[C@]12C=CC(=O)N[C@@H]1CC[C@@H]1[C@@H]2CC[C@]2(C)[C@@H](C(=O)Nc3cc(C(F)(F)F)ccc3C(F)(F)F)CC[C@@H]12,outcome,[1],inactive
same,outcome,[2],inactive
same,outcome,[3],inactive
CN1C(=O)COc2c(C(=O)NC3CN4CCC3CC4)cc(Cl)cc21 (stereo not given),"parasite growth, % of DMSO control",[4],98.1%
same,"parasite growth remaining, % of DMSO control (lower = more inhibition)",[5],78.2%
same,"parasite growth, % of control (lower = inhibition)",[6],95.9%
same,"growth, % of control",[7],86.6%
same,efficacy,[8],-18% (inactive)
same,outcome,[9],inactive
COc1cccc2c1C(=O)c1c(O)c3c(c(O)c1C2=O)C[C@@](O)(C(=O)CO)C[C@@H]3O[C@H]1C[C@H](N)[C@@H](O)[C@H](C)O1,AC50,[1],7.94 µM (active)
same,outcome,[2],inactive
same,outcome,[3],inactive
COc1cc([C@@H]2c3cc4c(cc3C(O[C@@H]3O[C@@H]5CO[C@@H](C)O[C@H]5[C@H](O)[C@H]3O)C3COC(=O)[C@@H]32)OCO4)cc(OC)c1OP(=O)(O)O (stereo not given in full),AC50,[1],7.08 µM (active)
same,outcome,[2],inactive
same,AC50,[3],7.08 µM (active)
CN1CCN(C(c2ccccc2)c2ccc(Cl)cc2)CC1 (stereo not given),AC50,[1],12.6 µM (active)
same,outcome,[2],inactive
same,outcome,[3],inactive
O=C(O[C@H]1CN2CCC1CC2)N1CCc2ccccc2[C@@H]1c1ccccc1,AC50,[1],10 µM (active)
same,outcome,[2],inactive
same,AC50,[3],7.95 µM (active)
C=C[C@H]1CN2CC[C@H]1C[C@H]2[C@H](O)c1ccnc2ccc(OC)cc12,outcome,[1],inactive
same,outcome,[2],inactive
same,outcome,[3],inactive
same,AC50,[10],25.1 µM (active)
same,AC50,[11],22.4 µM (active)
same,outcome,[9],inactive
COc1cc(C(=O)NS(=O)(=O)c2ccccc2C)ccc1Cc1cn(C)c2ccc(NC(=O)OC3CCCC3)cc12,outcome,[1],inactive
same,outcome,[2],inactive
same,outcome,[3],inactive
same,outcome,[10],inactive
same,outcome,[11],inactive
same,outcome,[9],inactive
same,outcome,[12],inactive
CC[C@H]1OC(=O)[C@H](C)[C@@H](O[C@H]2C[C@@](C)(OC)[C@@H](O)[C@H](C)O2)C(C)[C@@H](O[C@@H]2O[C@H](C)C[C@H](N(C)C)[C@@H]2O)[C@](C)(OC)C[C@@H](C)C(=O)[C@H](C)[C@@H](O)[C@]1(C)O (stereo not given in full),AC50,[1],7.94 µM (active)
same,outcome,[2],inactive
same,AC50,[3],7.95 µM (active)
CCOC(=O)CCC(=O)O[C@H]1[C@H](O[C@@H]2[C@@H](C)[C@H](O[C@H]3C[C@@](C)(OC)[C@@H](O)[C@H](C)O3)[C@@H](C)C(=O)O[C@H](CC)[C@@](C)(O)[C@H](O)[C@@H](C)C(=O)[C@H](C)C[C@@]2(C)O)O[C@H](C)C[C@@H]1N(C)C,outcome,[1],inactive
same,outcome,[2],inactive
same,outcome,[3],inactive
CN(C)CCOc1ccc(/C(=C(/CCCl)c2ccccc2)c2ccccc2)cc1,AC50,[1],4.47 µM (active)
same,outcome,[2],inactive
same,outcome,[3],inactive
COc1cc([C@@H]2c3cc4c(cc3[C@@H](O[C@@H]3O[C@@H]5CO[C@@H](c6cccs6)O[C@@H]5[C@H](O)[C@@H]3O)[C@H]3COC(=O)[C@H]23)OCO4)cc(OC)c1O,outcome,[1],inactive
same,outcome,[2],inactive
same,outcome,[3],inactive
CN=C(NC#N)NCCSCc1nc[nH]c1C,outcome,[1],inactive
same,outcome,[2],inactive
same,outcome,[3],inactive
same,outcome,[10],inactive
same,outcome,[11],inactive
same,outcome,[9],inactive
same,outcome,[12],inactive
CCn1cc(C(=O)O)c(=O)c2cc(F)c(N3CCNC(C)C3)c(F)c21 (stereo not given),outcome,[1],inactive
same,outcome,[2],inactive
same,outcome,[3],inactive
same,outcome,[10],inactive
same,outcome,[11],inactive
same,outcome,[9],inactive
same,outcome,[12],inactive
C=CC[C@@H]1C=C(C)C[C@H](C)C[C@H](OC)[C@H]2O[C@@](O)(C(=O)C(=O)N3CCCC[C@H]3C(=O)O[C@H](C(C)=C[C@@H]3CC[C@H](O)[C@H](OC)C3)[C@@H](C)[C@@H](O)CC1=O)[C@@H](C)C[C@@H]2OC,outcome,[1],inactive
same,outcome,[2],inactive
same,outcome,[3],inactive
COc1cc(NS(C)(=O)=O)ccc1Nc1c2ccccc2nc2ccccc12,outcome,[1],inactive
same,outcome,[2],inactive
same,outcome,[3],inactive
CN1CCN(CCC=C2c3ccccc3Sc3ccc(S(=O)(=O)N(C)C)cc32)CC1,AC50,[1],4.47 µM (active)
same,outcome,[2],inactive
same,AC50,[3],4.47 µM (active)
C[C@@H]1O[C@@H](O[C@H]2CC[C@@]3(C)[C@H](CC[C@@H]4[C@H]3C[C@@H](O)[C@]3(C)[C@@H](C5=CC(=O)OC5)CC[C@]43O)C2)C[C@H](O)[C@@H]1O[C@H]1C[C@H](O)[C@H](O[C@H]2C[C@H](O)[C@@H](O)[C@@H](C)O2)[C@H](C)O1 (stereo in doubt),AC50,[1],1 µM (active)
same,outcome,[2],inactive
same,outcome,[3],inactive
CO[C@H]1C[C@@H]2CC[C@@H](C)[C@@](O)(O2)C(=O)C(=O)N2CCCC[C@@H]2C(=O)O[C@H]([C@H](C)C[C@@H]2CC[C@H](OCCO)[C@H](OC)C2)CC(=O)[C@H](C)C=C(C)[C@@H](O)[C@@H](OC)C(=O)[C@H](C)C[C@H](C)C=CC=CC=C1C,outcome,[1],inactive
same,outcome,[2],inactive
same,outcome,[3],inactive
